# Experimental data reported in PubChem BioAssay (EPA / NIEHS).
# “And” between values parts separate entries of the source, which are not always exact repeats. Identical values can stand only once. Results filed as inconclusive are left out. More than one record can exist for a structure, and the calls need not agree. The source made the active and inactive calls. How the source made its calls, unless noted: active means hit-call score of the fitted dose curve at least 0.9, where 1 is the maximum; inactive means score below 0.9.
# Key:
# [1] = read-out: Interleukin 17F (IL17F), IL17F (gene 112744); test: BSK_BT_xIL17F: BioMAP Diversity Plus: BT Assay for Interleukin 17F (IL17F) Biomarker Activity (AID 2284243); details: primary human B cells with PBMC
# Summary of the method: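 Luminex readout of IL-17F secretion, 24 h; cells: human B cells with PBMC; positive-direction analysis, DMSO control.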
# [2] = read-out: Actin alpha 1 (ACTA1), ACTA1 (gene 58); test: BSK_MyoF_ACTA1: BioMAP Diversity Plus: MyoF Assay for Actin alpha 1 (ACTA1) Biomarker Activity (AID 2284244); details: primary human lung fibroblasts
# Summary of the method: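 alpha-SMA levels read by ELISA against DMSO baseline, 24 h post-dose, in primary human lung fibroblasts. Parallel cultures stained with 0.1% SRB after 10% TCA fixation (560 nm) to flag overt cytotoxicity.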
# [3] = read-out: Interleukin 2 (IL2), IL2 (gene 3558); test: BSK_BT_xIL2: BioMAP Diversity Plus: BT Assay for Interleukin 2 (IL2) Biomarker Activity (AID 2284245); details: primary human B cells with PBMC
# Summary of the method: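 Secreted IL-2 was read by Luminex xMAP from B cells co-cultured with PBMC (human primary) 24 h post-dosing; activity was analysed as gain of signal relative to DMSO vehicle.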
# [4] = read-out: Basic fibroblast growth factor (bFGF), FGF2 (gene 2247); test: BSK_MyoF_bFGF: BioMAP Diversity Plus: MyoF Assay for Basic fibroblast growth factor (bFGF) Biomarker Activity (AID 2284246); details: primary human lung fibroblasts
# Summary of the method: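 bFGF was measured by ELISA in primary human lung fibroblasts 24 h after chemical addition. Signal was analysed as positive-direction change relative to DMSO baseline.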
# [5] = read-out: Collagen IV, COL4A1 (gene 1282); test: BSK_MyoF_CollagenIV: BioMAP Diversity Plus: MyoF Assay for Collagen IV Biomarker Activity (AID 2284247); details: primary human lung fibroblasts
# Summary of the method: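 Collagen IV quantified by ELISA in human lung fibroblast cultures 24 h after chemical treatment, with DMSO as baseline. Parallel SRB staining (0.1% SRB after TCA fixation, 560 nm) flags overt cytotoxicity.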
# [6] = read-out: Monokine induced gamma interferon (MIG), CXCL9 (gene 4283); test: BSK_KF3CT_MIG: BioMAP Diversity Plus: KF3CT Assay for Monokine induced gamma interferon (MIG) Biomarker Activity (AID 2284248); details: primary human keratinocytes with fibroblasts
# Summary of the method: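 MIG in dosed human skin co-cultures was measured by ELISA at 24 h, relative to DMSO.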
# [7] = read-out: Collagen I, COL1A1 (gene 1277); test: BSK_hDFCGF_CollagenI: BioMAP Diversity Plus: hDFCGF Assay for Collagen I Biomarker Activity (AID 2284250); details: primary human foreskin fibroblasts
# Summary of the method: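 Collagen I quantified by ELISA 24 h after chemical dosing of human dermal fibroblast primary cells, with parallel SRB staining (0.1%, TCA-fixed, 560 nm) for overt cytotoxicity.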
# [8] = read-out: Interferon-inducible T-cell alpha chemoattractant (ITAC), CXCL11 (gene 6373); test: BSK_hDFCGF_ITAC: BioMAP Diversity Plus: hDFCGF Assay for Interferon-inducible T-cell alpha chemoattractant (ITAC) Biomarker Activity (AID 2284251); details: primary human foreskin fibroblasts
# Summary of the method: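 Chemical dosing of primary human foreskin fibroblast cultures preceded ELISA measurement of I-TAC at 24 h. Response was analysed in the positive direction using DMSO as baseline, while parallel SRB staining measured cytotoxicity.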
# [9] = read-out: Plasminogen activator inhibitor-1 (PAI1), SERPINE1 (gene 5054); test: BSK_KF3CT_PAI1: BioMAP Diversity Plus: KF3CT Assay for Plasminogen activator inhibitor-1 (PAI1) Biomarker Activity (AID 2284252); details: primary human keratinocytes with fibroblasts
# Summary of the method: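 PAI-1 levels quantified by ELISA after 24 h compound exposure of primary human skin keratinocytes co-cultured with fibroblasts. Activity is the gain relative to DMSO; cytotoxicity tracked in parallel cultures via SRB staining.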
# [10] = read-out: Monocyte Chemoattractant Protein-1 (MCP1), CCL2 (gene 6347); test: BSK_IMphg_MCP1: BioMAP Diversity Plus: IMphg Assay for Monocyte Chemoattractant Protein-1 (MCP1) Biomarker Activity (AID 2284253); details: primary human endothelial cells with macrophages
# Summary of the method: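 ELISA readout of MCP-1 at 24 hours in IMphg co-cultures of venular endothelial cells and macrophages, normalised to DMSO; parallel cultures stained with sulforhodamine B for overt cytotoxicity.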
# [11] = read-out: Interleukin-8 (IL8), CXCL8 (gene 3576); test: BSK_KF3CT_IL8: BioMAP Diversity Plus: KF3CT Assay for Interleukin-8 (IL8) Biomarker Activity (AID 2284254); details: primary human keratinocytes with fibroblasts
# Summary of the method: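 Using parallel SRB-stained cultures to flag overt toxicity, the study quantified IL-8 by ELISA in human keratinocyte–foreskin fibroblast co-cultures 24 h after dosing, with DMSO as negative control and baseline.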
# [12] = read-out: Plasminogen activator inhibitor-1 (PAI1), SERPINE1 (gene 5054); test: BSK_MyoF_PAI1: BioMAP Diversity Plus: MyoF Assay for Plasminogen activator inhibitor-1 (PAI1) Biomarker Activity (AID 2284256); details: primary human lung fibroblasts;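 further: PAI-1 protein level measured by ELISA in fibroblast cultures; PAI-1 read 24 h after compound addition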
# Summary of the method: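 In this multiplexed primary-cell system, fibroblasts from human lung received compound for 24 h before ELISA detection of PAI-1; overt toxicity was checked by SRB (0.1%, TCA-fixed, 560 nm) in parallel wells.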
# CD69, CD69 (gene 969) = test: BSK_IMphg_CD69: BioMAP Diversity Plus: IMphg Assay for CD69 Biomarker Activity (AID 2284257); details: primary human endothelial cells with macrophages
# Summary of the method: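 Readout is ELISA for CD69 in primary human venular endothelial cell/macrophage co-culture, taken at 24 h post-dosing. SRB staining of parallel cultures gauged overt cytotoxicity; signal increase versus DMSO defined activity.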
# [13] = read-out: Eotaxin 3, CCL26 (gene 10344); test: BSK_BF4T_Eotaxin3: BioMAP Diversity Plus: BF4T Assay for Eotaxin 3 Biomarker Activity (AID 2284258); details: primary human bronchial epithelial cells with fibroblasts
# Summary of the method: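 ELISA measurement of Eotaxin-3 after 24 h chemical exposure in a bronchial epithelial/dermal fibroblast co-culture, with DMSO as baseline. Parallel SRB staining (0.1% SRB after 10% TCA fixation, 560 nm) flagged overt cytotoxicity.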
# [14] = read-out: Monocyte Chemoattractant Protein-1 (MCP1), CCL2 (gene 6347); test: BSK_BF4T_MCP1: BioMAP Diversity Plus: BF4T Assay for Monocyte Chemoattractant Protein-1 (MCP1) Biomarker Activity (AID 2284259); details: primary human bronchial epithelial cells with fibroblasts
# Summary of the method: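 MCP-1 ELISA readout taken 24 h after dosing in the BF4T system (bronchial epithelial cells plus dermal fibroblasts). Parallel SRB total-protein staining flagged cytotoxicity; DMSO served as baseline, positive fitting direction.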
# [15] = read-out: Intercellular Adhesion Molecule 1 (ICAM1), ICAM1 (gene 3383); test: BSK_BF4T_ICAM1: BioMAP Diversity Plus: BF4T Assay for Intercellular Adhesion Molecule 1 (ICAM1) Biomarker Activity (AID 2284260); details: primary human bronchial epithelial cells with fibroblasts
# Summary of the method: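 ICAM-1 levels measured by ELISA after 24 h chemical treatment of bronchial epithelial cell/dermal fibroblast co-cultures, read against DMSO baseline. Overt cytotoxicity checked in parallel cultures by sulforhodamine B staining.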
# [16] = CCTE_Mundy_HCI_hNP1_CellTiter: CCTE's Cell Titer-Glo 2 Assay in human neuroprogenitor cells for Viability, Mundy Lab (AID 2284241; active means hit-call score of the fitted dose curve at least 0.9, where 1 is the maximum)
# Summary of the method: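 Measures ATP content in human neural progenitors derived from WA09 embryonic cells. Read-out at 26.5 hours after dosing, with DMSO serving as the negative control and baseline.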
# [17] = CCTE_Mundy_HCI_Cortical_Synap_Neur_Matur_NeuronCount: CCTE's Synaptogenesis and Neurite Maturation Assay in rat cortical cells for Neuron Count, Mundy Lab (AID 2284242; active means hit-call score of the fitted dose curve at least 0.9, where 1 is the maximum)
# Summary of the method: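 Neuron counts come from automated high-content imaging of Hoechst nuclei and MAP2/synaptophysin immunostaining at DIV 12, with loss of signal judged against DMSO. Cultures of rat cortical cells had glial growth arrested by AraC at DIV 5; chemical exposure began DIV 7.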
# [18] = read-out: Macrophage Inflammatory Protein-1 Alpha (MIP1a), CCL3 (gene 6348); test: BSK_IMphg_MIP1a: BioMAP Diversity Plus: IMphg Assay for Macrophage Inflammatory Protein-1 Alpha (MIP1a) Biomarker Activity (AID 2284255); details: primary human endothelial cells with macrophages
# Summary of the method: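 MIP-1a protein levels were quantified by ELISA after 24 h treatment of human endothelial cell–macrophage co-cultures, compared with DMSO. Parallel cultures were fixed with TCA and stained with 0.1% SRB to gauge overt cytotoxicity.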
smiles,measurement,setting,value
FC(F)(Br)C(F)(F)C(F)(F)C(F)(F)C(F)(F)C(F)(F)Br,outcome,[1],inactive
same,outcome,[2],inactive
same,outcome,[3],inactive
same,outcome,[4],inactive
same,outcome,[5],inactive
same,outcome,[6],inactive
same,outcome,[7],inactive
same,outcome,[8],inactive
same,outcome,[9],inactive
same,outcome,[10],inactive
same,AC50,[11],30 µM (active)
same,outcome,[11],inactive
same,outcome,[12],inactive
same,outcome,"CD69, CD69 (gene 969)",inactive
same,outcome,[13],inactive
same,outcome,[14],inactive
same,outcome,[15],inactive
CC(CCl)OP(=O)(OC(C)CCl)OC(C)CCl (centres undefined),outcome,[16],inactive
same,outcome,[17],inactive
same,outcome,[1],inactive
same,outcome,[2],inactive
same,outcome,[3],inactive
same,outcome,[4],inactive
same,outcome,[5],inactive
same,outcome,[12],inactive
FC(F)(F)C(F)(F)C(F)(F)C(F)(F)C(F)(F)C(F)(F)C(F)(F)C(F)(F)F,outcome,[16],inactive
same,outcome,[1],inactive
same,outcome,[2],inactive
same,outcome,[3],inactive
same,outcome,[4],inactive
same,outcome,[5],inactive
same,outcome,[6],inactive
same,outcome,[7],inactive
same,outcome,[8],inactive
same,outcome,[9],inactive
same,outcome,[10],inactive
same,outcome,[11],inactive
same,outcome,[18],inactive
same,outcome,[12],inactive
same,outcome,"CD69, CD69 (gene 969)",inactive
same,outcome,[13],inactive
same,outcome,[14],inactive
same,outcome,[15],inactive
OCC(F)(F)C(F)(F)C(F)(F)F,outcome,[16],inactive
same,outcome,[1],inactive
same,outcome,[2],inactive
same,outcome,[3],inactive
same,outcome,[4],inactive
same,outcome,[5],inactive
same,outcome,[6],inactive
same,outcome,[7],inactive
same,outcome,[8],inactive
same,outcome,[9],inactive
same,outcome,[10],inactive
same,outcome,[11],inactive
same,outcome,[12],inactive
same,outcome,"CD69, CD69 (gene 969)",inactive
same,outcome,[13],inactive
same,outcome,[14],inactive
same,outcome,[15],inactive
N=C(N)C(F)(F)C(F)(F)C(F)(F)C(F)(F)C(F)(F)C(F)(F)C(F)(F)F,outcome,[16],inactive
same,AC50,[1],31.7 µM (active)
same,outcome,[1],inactive
same,outcome,[2],inactive
same,AC50,[3],45.7 µM (active)
same,outcome,[3],inactive
same,outcome,[4],inactive
same,outcome,[5],inactive
same,outcome,[6],inactive
same,AC50,[7],30 µM (active)
same,outcome,[7],inactive
same,AC50,[8],57.6 µM (active) and 52.7 µM (active)
same,outcome,[9],inactive
same,outcome,[10],inactive
same,outcome,[11],inactive
same,outcome,[18],inactive
same,outcome,[12],inactive
same,outcome,"CD69, CD69 (gene 969)",inactive
same,AC50,[13],38.9 µM (active)
same,outcome,[13],inactive
same,outcome,[14],inactive
same,outcome,[15],inactive
C=C(C)C(=O)OCC(F)(F)C(F)(F)C(F)(F)F,outcome,[16],inactive
same,outcome,[1],inactive
same,outcome,[2],inactive
same,outcome,[3],inactive
same,outcome,[4],inactive
same,outcome,[5],inactive
same,outcome,[6],inactive
same,outcome,[7],inactive
same,outcome,[8],inactive
same,outcome,[9],inactive
same,outcome,[10],inactive
same,outcome,[11],inactive
same,outcome,[12],inactive
same,outcome,"CD69, CD69 (gene 969)",inactive
same,outcome,[13],inactive
same,outcome,[14],inactive
same,outcome,[15],inactive
